According to PubChem BioAssay (EPA / NIEHS):
Records with an inconclusive call do not appear. Activity calls are given as the source filed them. Rule for the calls, unless noted: active = hit-call score of the fitted dose curve at least 0.9, where 1 is the maximum; inactive = score below 0.9.

Assays:
[1] = TOX21_PR_LUC_Followup_Agonist_viability: Viability Assessment in the Tox21 HEK293 Progesterone Receptor (PR) Agonism Luciferase Follow-Up Assay (AID 2283941; active = hit-call score of the fitted dose curve at least 0.9, where 1 is the maximum;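 note: compound exposure 16 h at 37 °C; loss of signal means cytotoxicity so actives lower viability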)
Text: TOX21_PR_LUC_Followup is a secondary assay for specificity for the TOX21_PR_BLA_Agonist assay. To differentiate true PR agonists from cytotoxic substances, this follow up assay is multiplexed with a cell viability assay.TOX21_PR_LUC_Followup_Agonist_viability is an assay readout measuring cellular ATP content and detected with CellTiter-Glo Luciferase-coupled ATP quantitation.TOX21_PR_LUC_Followup_Agonist_viability used a type of viability reporter where loss-of-signal activity can be used to understand changes in the cell viability. Furthermore, this assay endpoint can be referred to as a secondary readout, because this assay has produced multiple assay endpoints where this one serves a viability function. To generalize the intended target to other relatable targets, this assay endpoint is annotated to the cell cycle intended target family, where the subfamily is cytotoxicity.
Quality Control Precautions: Maintain cells below 85-90% confluence in culture medium. […] Then 4 uL of ONE-Glo reagent (Promega, Madison, WI) was added to each plate using a BioRAPTR Flying Reagent Dispenser (FRD) workstation (Beckman Coulter, Indianapolis, IN, USA) and luminescence was quantified on a ViewLux (PerkinElmer, Shelton, CT) plate reader after 30 min incubation at room temperature.

[2] = CCTE_Harrill_HTTr_Viability_MCF7: CCTE's 6-hour Cell Viability Assessment for the High-Throughput Transcriptomics (HTTr) Platform, in MCF-7 cells cultured in DMEM + 10% fetal bovine serum, Harrill Lab (AID 2284010)
Outline: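 PI exclusion, high-content imaging; 8-pt dilution series, 6 h exposure; bidirectional fit vs DMSO (neg. ctrl/baseline); gain of signal = loss of membrane integrity.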

[3] = CCTE_Harrill_HTTr_Apoptosis_MCF7: CCTE's 6-hour Apoptosis Assessment for the High-Throughput Transcriptomics (HTTr) Platform, in MCF-7 cells cultured in DMEM + 10% fetal bovine serum, Harrill Lab (AID 2284011)
Outline: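 High-content imaging of CellEvent Caspase 3/7 Green signal follows a six-hour exposure, with eight concentrations per chemical. MCF-7 cells grown in DMEM plus 10% fetal bovine serum; activity fitted in both directions against DMSO.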

[4] = CCTE_Shafer_MEA_acute_spike_number: CCTE's Neural Acute Assay for Total Number of Spikes, Shafer Lab (AID 2284008)
Outline: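 Total spike count from 40 min recordings before and during compound exposure (0.03-40 uM), given as per-well percent change. Cortical cultures from rat, DIV 13 or 15, 37 C; adaptive detection threshold 8x rms noise.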

[5] = CCTE_Shafer_MEA_acute_firing_rate_mean: CCTE's Neural Acute Assay for Mean Firing Rate, Shafer Lab (AID 2284009);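 note: analyzed for loss of signal so actives lower firing rate relative to DMSO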
Outline: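 Rat cortical neuron cultures matured to DIV 13 or 15, equilibrated 20 min at 37 C, then recorded 40 min for baseline. Compound (0.03-40 uM) added and a further 40 min recorded; percent change in mean firing rate calculated per well.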

Nc1ccc(C(=O)OCCCOC(=O)c2ccc(N)cc2)cc1
outcome [1]: inactive

c1ccc2c(c1)[nH]c1ccccc12
outcome [1]: inactive

CC(C)(C)NC(=O)[C@H]1CC[C@H]2[C@@H]3CC[C@H]4NC(=O)C=C[C@]4(C)[C@H]3CC[C@]12C
outcome [2]: inactive | outcome [3]: inactive

CCCCOCC(C)O (configuration not stated)
outcome [2]: inactive | outcome [3]: inactive

Cc1c(C(=O)c2c[nH]n(C)c2=O)ccc(S(C)(=O)=O)c1C1=NOCC1
outcome [4]: inactive | outcome [5]: inactive | outcome [2]: inactive | outcome [3]: inactive

C=C(C)[C@@H]1CC=C(C)CC1
outcome [2]: inactive | outcome [3]: inactive

C=CCCCCCCCCC=O
outcome [2]: inactive | outcome [3]: inactive

CN(C)c1ccc2nc3ccc(=[N+](C)C)cc-3sc2c1
outcome [2]: inactive | outcome [3]: inactive

CC(=O)OCCc1ccccc1
outcome [2]: inactive | outcome [3]: inactive

CCCCCCO
outcome [2]: inactive | outcome [3]: inactive

CC/C=C\CCOC(=O)c1ccccc1O
outcome [4]: inactive | outcome [5]: inactive | outcome [2]: inactive | outcome [3]: inactive

CCCCCCCCCCCCC
outcome [2]: inactive | outcome [3]: inactive

CCOC(=O)/C=C\C(=O)OCC
outcome [2]: inactive | outcome [3]: inactive

CC=CC(=O)OCC(C)C
outcome [2]: inactive | outcome [3]: inactive

CCCCC(C=O)CC (configuration not stated)
outcome [2]: inactive | outcome [3]: inactive

COC(Cc1ccccc1)OC
outcome [2]: inactive | outcome [3]: inactive

CC1=CCC(C(C)C)C=C1 (configuration not stated)
outcome [2]: inactive | outcome [3]: inactive

CCC(C)C(=O)OC (configuration not stated)
outcome [2]: inactive | outcome [3]: inactive

O=C(O)C1CCC(C(=O)O)CC1 (configuration not stated)
outcome [2]: inactive | outcome [3]: inactive

CCCC(C)C(=O)OCC (configuration not stated)
outcome [4]: inactive | outcome [5]: inactive | outcome [2]: inactive | outcome [3]: inactive

Nc1ccc(C(=O)O)cc1
outcome [2]: inactive | outcome [3]: inactive

CC1CCC(=O)C1=O (configuration not stated)
outcome [2]: inactive | outcome [3]: inactive

C1CNCCN1
outcome [4]: inactive | outcome [5]: inactive | outcome [2]: inactive | outcome [3]: inactive
